Source: PubChem
This is a sample that favours compounds with a hit; in the whole collection about 19% have one here.
HT1080 IDH1KD tx: qHTS for induction of synthetic lethality in tumor cells producing 2HG: qHTS for the HT-1080-IDH1KD cell line; HT-1080 IDH1 knockdown viability, ATP luminescence, 48 h; Potency, µM (top dose mostly 46.1 µM), without a hit: top-dose activity, negative = toxicity, hits mostly cytotoxic; 360,000 tested, 2% active; AID 686971, 2013;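 also: potency is read from the fitted curve at half-maximal effect; 0% = DMSO wells and -100% = cell-free medium wells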
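Viability of IDH1-knockdown HT-1080 fibrosarcoma cells was assessed by CellTiter-Glo after 48 h at 37 °C with titrated compound; concentration-effect curves were classified by fit quality and response size.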
HT1080NT lethal: qHTS for induction of synthetic lethality in tumor cells producing 2HG: qHTS for the HT-1080-NT fibrosarcoma cell line; HT-1080-NT fibrosarcoma viability, CellTiter-Glo ATP luminescence, 48 h; Potency, µM (series often up to 46.1 µM), without a hit: top-dose activity, negative = less viability, hits mostly cytotoxic; AID 686970, 2013; 360,000 tested, 1.6% active;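 also: NT is the 2HG producing partner of a matched IDH1 knockdown line; potency is read from the fitted curve at half-maximal effect; 0% = DMSO-treated cells and -100% = media-only wells without cells; nearly all actives have a fitted effect of over 55% in size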
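Viability of the 2HG-overproducing fibrosarcoma line after 48 hours of compound exposure at 37 degrees C was determined by luminescence with CellTiter-Glo, and concentration-effect curves were then fitted and categorized.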
IL1B secr inh: qHTS for Inhibitors of Inflammasome Signaling: IL-1-beta AlphaLISA Primary Screen. activity change, % at 57.5 µM. 360,000 tested, 4.7% active. THP-1 LPS/ATP IL-1B secretion, AlphaLISA, 16 h; active compounds read low. AID 743279, 2014; in the data active = activity change below about -50%; inconclusive = mostly about -30% to -49%
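THP-1 cells pretreated 1 hr with compounds (up to 57.5 uM final), then stimulated with LPS (250 ng/mL final) plus ATP (1.25 mM final); secreted IL-1B measured by AlphaLISA after 16 hr, decreased signal indicating inhibition.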
DT40 TDP1 CPT: qHTS for Inhibitors of human tyrosyl-DNA phosphodiesterase 1 (TDP1): qHTS in cells in presence of CPT. chicken DT40 Tdp1-/-;hTDP1 cells + 20 nM CPT, ATP luminescence, 48 h. Potency, µM (titrated, usually from 46.2 µM), inactives show at the highest dose activity change, negative = growth inhibition, most hits filed as inhibitors. 420,000 tested, 12% active. AID 686979, 2013; also: potency is read from the fitted curve at half-maximal effect; nearly all actives have a fitted effect of over 55% in size
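Chicken DT40 Tdp1-/- cells complemented with human TDP1, 400 cells/well, exposed to compounds plus 20 nM camptothecin for at least 48 h at 37 C; viability read as ATP content by CellTiter-Glo luminescence.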
TDP1 cell noCPT: qHTS for Inhibitors of human tyrosyl-DNA phosphodiesterase 1 (TDP1): qHTS in cells in absence of CPT | DT40 Tdp1-/- hTDP1 cells, no CPT, ATP luminescence, 48 h | Potency, µM (highest dose often 46.2 µM), for inactives: top-dose activity change, negative = growth inhibition, actives largely listed as inhibitors | 420,000 tested, 15% active | AID 686978, 2013; also: potency is read from the fitted curve at half-maximal effect; nearly all actives have a fitted effect of over 55% in size
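Stably hTDP1-transfected Tdp1-null chicken DT40 cells were treated with library compounds minus camptothecin and grown for at least 48 hr at 37 °C, after which cellular ATP was quantified by luminescence.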
Numbers without * were called inactive; i = inactive; ? = inconclusive; / = not tested or not shown. Unless noted, calls follow the shape of the dose curve; as a rule, active = well fitted curve in the direction sought with a large enough effect; inconclusive = small, poorly fitted or top-dose-only effect, or another doubt; inactive = no such curve, though single readings can be large; an effect the other way counts as inactive or inconclusive. Unless noted, % is scaled to controls: 0 for no effect and ±100 for the full control effect.

SMILES | HT1080 IDH1KD tx | HT1080NT lethal | IL1B secr inh | DT40 TDP1 CPT | TDP1 cell noCPT
O=C(c1ccco1)N1CCN(C2CN(Cc3ccc([N+](=O)[O-])cc3)S(=O)(=O)C2)CC1 (stereo not drawn) | 5.0% | -0.9% | 2.7 | -8.7% | -15.4%
CCN(CC)C(=S)Nc1ccc([N+](=O)[O-])cc1 | -1.8% | -3.3% | 31.1 | -0.4% | -22.8%
COc1cc(OC)cc(C(=O)NC(=S)N(Cc2ccccc2)C(C)C)c1 | -16.1% | -13.5% | 4.3 | ? | ?
FC(F)(F)c1cc(CCN2CCNC[C@@H]2CC2CCCCC2)cc(C(F)(F)F)c1 | ? | ? | -101.4* | 23.1µM* | ?
Cc1cc(Cl)ccc1OCC(=O)N[C@@H](Cc1ccccc1)c1nc2ccccc2[nH]1 | ? | ? | 15.7 | 20.6µM* | 16.4µM*
CCN(CC)CCNC(=O)c1cc2c(=O)n(C)c3cc(Cl)ccc3c2s1 | / | / | / | ? | 20.6µM*
COc1ccc2ccccc2c1CNCCN1CCOCC1 | 5.5% | 4.2% | 3.6 | -20.6% | -2.4%
COc1cccc(CN(C)C(=O)[C@@H](NC(=O)c2ccc(C)cc2)C(C)C)c1 | -9.8% | 1.2% | -20.2 | 20.6µM* | 20.6µM*
Cc1ccc(C2(c3noc(CN4CCOCC4)n3)CCCC2)cc1 | -3.0% | 0.0% | -22.6 | 20.2% | -1.8%
O=C(NCCc1ccc(Cl)cc1)c1nnc(Cc2ccc(Cl)cc2)o1 | 4.8% | -11.7% | -26.1 | -23.6% | -8.3%
Cc1cc(C)n2c(NC3CCCCC3)c(-c3cccnc3)nc2n1 | 7.4% | 16.7% | -6.5 | ? | 16.4µM*
Cc1cccc(C(=O)O[C@@H]2[C@H](Cc3ccccc3)NS(=O)(=O)[C@H]3C[C@@H]4C=C[C@]23O4)c1 | 8.6% | 16.0% | -16.5 | ? | 23.1µM*
CC(C)NC(=O)C1CCN(C(=O)c2cnn(-c3ccccc3)c2-n2cccc2)CC1 | / | / | / | -15.8% | -8.2%
N#Cc1ccc(-c2nc3ccc(Cl)cn3c2Cc2cccc(F)c2)cc1 | ? | -5.3% | 0.0 | ? | ?
CCCn1cc(CN2CCC(C(=O)Nc3cccc(-c4cscn4)c3)CC2)c(C)n1 | -16.3% | -0.7% | -72.4* | ? | ?
O=C(Nc1cccc(C(F)(F)F)c1)c1cccnc1NCCO | 2.4% | 2.5% | 30.9 | -7.1% | 4.8%
COCCn1c(SCC(=O)Nc2nnc(C)s2)nnc1-c1cc2ccccc2cc1O | 0.8% | 3.4% | 4.5 | -20.1% | -8.3%
COc1cccc(C(=O)OCC(=O)Nc2ccc3c(c2)OCCO3)c1 | -6.5% | 4.5% | 34.2 | -24.8% | ?
COc1ccc(C2=NN(CN3C(=O)C(=O)c4ccccc43)C(c3cccc([N+](=O)[O-])c3)C2)cc1 (stereo not drawn) | -26.2% | -20.9% | -65.9* | ? | ?
COc1cc(NC(=O)CSc2nc(-c3cccs3)cc(C(F)(F)F)n2)cc(OC)c1OC | / | / | / | 20.6µM* | ?
CCN1CCCC1CNC(=O)C(=O)Nc1ccccc1OC (stereo not drawn) | -4.2% | -1.2% | 9.6 | -6.3% | -6.6%
CCC1C(=O)CC(c2ccc([N+](=O)[O-])cc2)NC1c1ccc([N+](=O)[O-])cc1 (stereo not drawn) | -9.7% | -4.8% | -100.2* | ? | ?
Cc1[nH]c2ccccc2c1/C=C/c1c(C)[nH]c2ccccc12 | / | / | / | 11.2µM* | 10µM*
O/N=C/c1ccccc1OCc1ccc(Cl)cc1 | ? | -20.5% | -95.8* | -3.1% | 0.5%
Cc1cccc(Oc2nc(CN3CCOCC3)nc3sc4c(c23)CCCC4)c1 | -7.2% | -17.0% | ? | ? | ?
COc1ccccc1N1CCN(C2CCCN(C(=O)c3ccccn3)C2)CC1 (stereo not drawn) | 2.1% | 4.9% | 10.2 | -8.4% | 0.7%
O=C1c2ccccc2/C(=C\C#Cc2ccccn2)N1c1ccccc1 | -28.2% | ? | -100.0* | ? | ?
